# Measurements as given in PubChem BioAssay AID1347147 (National Center for Advancing Translational Sciences (NCATS), 2019).
# Results filed as inconclusive are left out. A call without a number means that no potency is given here. Activity calls are given as the source filed them. Calls come from the whole dose curve; as a rule, active = well fitted inhibition curve with a large enough effect; inconclusive = small, poorly fitted or top-dose-only effect; inactive = no such curve, though single readings can be large or run the other way.
# Biological target: N-terminal Xaa-Pro-Lys N-methyltransferase 1 (Homo sapiens) (UniProt Q9BV86)
# Experiment: qHTS Assay for Inhibitors of N-terminal methyltransferase 1 (NTMT1): MTaseGlo Confirmatory Screen, Round 2
# Conditions: NTMT1 enzyme, MTase-Glo SAH luminescence; series mostly up to 57.4 µM
# In short: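 Luminescent MTase-Glo readout of SAH formed in 30 min at RT by 125 nM NTMT1, 100 µM SAM and 1 µM SPKRIA substrate, after ~15 min compound preincubation. Percent inhibition versus no-enzyme and DMSO controls was Hill-fitted.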
# Potency is the fitted concentration of half-maximal effect.
# Sequence of N-terminal Xaa-Pro-Lys N-methyltransferase 1 (Homo sapiens) (Q9BV86 whole entry, looked up): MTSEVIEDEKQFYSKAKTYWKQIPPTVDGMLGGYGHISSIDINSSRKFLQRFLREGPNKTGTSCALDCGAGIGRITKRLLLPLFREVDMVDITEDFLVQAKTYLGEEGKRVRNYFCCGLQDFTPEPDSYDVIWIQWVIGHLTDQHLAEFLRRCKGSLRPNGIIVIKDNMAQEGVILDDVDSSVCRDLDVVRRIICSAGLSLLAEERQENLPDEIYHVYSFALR
row,Compound,Potency
1,C[C@H](NC(=O)/C(C#N)=C/c1ccc(O)c(O)c1)c1ccccc1,inactive
2,Oc1ccc2ccccc2c1SSc1c(O)ccc2ccccc12,inactive
3,CC(=O)/C=C1\C(=O)N(C)c2ccccc21,inactive
4,COC(=O)[C@H]1[C@H]2C[C@H]3c4[nH]c5ccccc5c4CCN3C[C@H]2CC[C@@H]1O,inactive
5,Cc1cc2nc3c(=O)[nH]c(=O)nc-3n(C[C@H](O)[C@H](O)[C@H](O)COP(=O)(O)OP(=O)(O)OC[C@H]3O[C@@H](n4cnc5c(N)ncnc54)[C@H](O)[C@H]3O)c2cc1C,inactive
6,O=c1c(O)c(-c2ccc(O)c(O)c2)oc2cc(O)cc(O)c12,inactive
7,CCCCCCCCCCCCCCCCCC(=O)OC(CC(=O)O)C[N+](C)(C)C (stereo not drawn),inactive
8,NC[C@@H]1O[C@H](c2ccccc2)Cc2c1ccc(O)c2O,inactive
9,Clc1ccc(N2CCN(Cc3c[nH]c4ncccc34)CC2)cc1,inactive
10,Nc1nc(Nc2ccccc2)nc2c1ncn2[C@@H]1O[C@H](CO)[C@@H](O)[C@H]1O,inactive
11,N[C@@H](Cc1ccc(O)c(O)c1)C(=O)O,inactive
12,c1ccc(CN2CCC3(CCCc4ccccc43)CC2)cc1,inactive
13,N.N.O=C(O)C1(C(=O)O)CCC1.[Pt],inactive
14,C#CCN(C)CCCOc1ccc(Cl)cc1Cl,inactive
15,Oc1ccc(O)cc1,inactive
16,Nc1[nH]c(=O)nc2c1ncn2C1OC(CO)C(O)C1O (stereo not drawn),inactive
17,COc1cc2c(NC3CCN(C)CC3)cc(N3CCCCN(C)CC3)cc2cc1OCCOCCN(C)C,inactive
18,CN=c1nc(-c2ccccc2)n(-c2ccccc2)s1,1 µM (active)
